# Experimental data: PubChem BioAssay (NCI)
# About 83,000 compounds went through this panel and 20% of them were active in at least one assay; those are over-represented in the sample as a whole.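 Method: cells in 96-well plates; compound added at one concentration; 48 h incubation; percent growth measured; values under 10 scored active.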 A number with no mark means an inactive call. Active and inactive are the calls of the source.
# System: HL-60(TB) leukemia
# Experiment: NCI-60 one-dose screen, 48 h (100 = growth as untreated, 0 = no growth, -100 = all killed)
# Conditions: 10 µM unless noted
row,SMILES,growth
1,COc1nc2ccccc2cc1-c1nc2c(cnn2-c2ccccc2)c(=O)[nH]1,11.2%
2,O=C1/C(=C/c2ccc(Cl)cc2)CN(Cc2cn(CCCNc3ccnc4cc(Cl)ccc34)nn2)C/C1=C\c1ccc(Cl)cc1,-46.7% (active)
3,CC/C=C\C[C@H](O)C/C=C1/C(=O)C=C[C@@H]1C/C=C\CCCC(=O)OCCS(=O)(=O)c1ccccc1,62.1%
4,CN1CCN(Cc2ccc(C(=O)Nc3cncc(C#Cc4cnc(N)c5ccccc45)c3)cc2C(F)(F)F)CC1,-71.5% (active)
5,C[C@]12CC[C@@H]3c4ccc(O)c(N)c4CC[C@H]3[C@@H]1CC[C@@H]2O,85.3%
6,CN1CCN(Cc2ccc(NC(=O)c3cncc(C#Cc4cnc(N)c5ccncc45)c3)cc2C(F)(F)F)CC1,-9.61% (active)
7,O=S(=O)(Nc1cc(Sc2cccc3cccnc23)c(O)c2ccccc12)c1ccc(F)cc1,-21.9% (active)
8,Fc1ccc(-c2cc(C(Cl)Cl)no2)cc1,136%
9,C=C1C(=O)O[C@H]2[C@H]1CC/C(COC(=O)/C=C\C(=O)NCc1ccc(Cn3c(=O)sn(CCCC)c3=O)cc1)=C\CC[C@@]1(C)O[C@@H]21,-45.6% (active)
10,Fc1ccc2c(-c3cncn3CCc3ccccc3)c[nH]c2c1,85.8%
11,CCOC(=O)c1c(C)c(C(=O)OCC)n(C)c1C,85.9%
12,O=C(O)c1c(=O)cccc2ssc12,-9.53% (active)
13,CC(=O)n1c(-c2ccc(Cl)cc2)nc2c(c1=O)C(c1ccc(Cl)cc1)c1sc3c(Cl)cccc3c1O2 (stereo not given),-15.4% (active)
14,COC(=O)CCC/C=C\C[C@H]1C=CC(=O)/C1=C/C[C@@H](O)CCc1cccc(C(F)(F)F)c1,-18.2% (active)
15,COc1ccc(NCc2cn(-c3ccc(C(=O)O)cc3)nc2-c2ccc(C(=O)O)cc2)cc1C(F)(F)F,118%
16,COc1ccc(CNCCCN2C(=O)c3ccc4c5c(ccc(c35)C2=O)C(=O)N(CCCNCc2ccc(OC)c(OC)c2OC)C4=O)c(OC)c1OC,-61.3% (active)
17,C[C@]1(CO)C[C@@H](O)C[C@]2(C)[C@@H]1CC[C@@]13C[C@@H]4[C@@H](C[C@H]12)[C@]4(C)C3,103%
18,O=C1C=CC(=O)N1Cc1ccco1,108%
19,CCc1nc2ccc(Cc3ccc(C(=O)NO)cc3)cc2c(=O)n1CCc1ccccc1,-20.3% (active)
20,COc1ccc2nc3ccccc3c(NCc3ccc(Cl)cc3)c2c1,-64.5% (active)

row,SMILES,growth
1,N#C/C(C(=O)c1ccccc1)=C1/C(=O)Nc2ccc(F)cc21,130%
2,C/C(=C(\c1ccc(OCCCN(C)C)cc1)c1ccc(OC(=O)Cc2ccccc2)cc1)c1ccc(Cl)cc1,78%
3,O=C(NCCCN1CCN(CCCNC(=O)C2CCCCC2)CC1)C1CCCCC1,98.9%
4,O=C(C[N+](=O)[O-])c1ccc(Cl)cc1,104%
5,CCOC(=O)c1cc(C(=O)c2cc(OC)c(OC)c(OC)c2)n2ccc(-c3cc[n+](CC(=O)c4cc(OC)c(OC)c(OC)c4)cc3)cc12,32.9%
6,C=C1C(=O)O[C@H]2[C@H]1CC/C(COC(=O)C(=O)c1c[nH]c3ccc(Cl)cc13)=C\CC[C@@]1(C)O[C@@H]21,-44.6% (active)
7,COc1ccc(/C=C2\CN(Cc3cn(CCNc4ccnc5cc(Cl)ccc45)nn3)C/C(=C\c3ccc(OC)c(OC)c3)C2=O)cc1OC,-11.3% (active)
8,C#Cc1cccc(NC(=O)C2CCCN(C(=O)CCl)C2)c1 (stereo not given),34% [8.25 µM]
9,COc1ccc(C2=NN(C(C)=O)C(c3c(C)nn(-c4ccccc4)c3N3CCOCC3)C2)cc1 (stereo not given),101%
10,O=C(NC1CCCCC1)c1ccc(Nc2ncnc3c2cnn3-c2ccccc2)cc1,106%
11,Clc1cccc(Cc2cn3cc(-c4ccccc4)nc3s2)c1,66.1%
12,CCn1cc(C(=O)N/N=C/c2ccc(Br)cc2)c(=O)c2cc(F)c(N3CCNC(C)C3)c(F)c21 (stereo not given),48.7%
13,CCCCOC(=O)c1cccc([N+](=O)[O-])c1,142%
14,NS(=O)(=O)c1ccc(CCN2C(=O)/C(=C\c3ccc(Cl)cc3)C=C2c2ccc3ccccc3c2)cc1,99.5%
15,COc1cc2nc3c(=O)n(CCN(C)C)cnn3c(=O)c2cc1OC,106%
16,COc1ccc(-c2c(NC(=O)Nc3ccc(Cl)c(C(F)(F)F)c3)cnn2-c2ccc(S(N)(=O)=O)cc2)cc1,-15% (active)
17,CC(=O)NC(N)=S,70.8%
18,C#CCOc1ccc2ncnc(NCc3cccc(NC(=O)CCl)c3)c2c1,19.5% [8.25 µM]
19,COC(=O)c1cc(Cl)cc([N+](=O)[O-])c1O,18.8%
20,CCOC(=O)C1=NN(c2ccccc2)C(=O)/C1=C\N1C(=O)/C(=C/c2cccc(O)c2)SC1=S,93.2%
